Data reported in the supplement of paper PMC6555819.

The sequences below were run on RARb:RXRa (NR concentration 270 nM, RXRa partner concentration 90 nM) (assay: PBM binding z-score (relative to random genomic background probes); higher = stronger binding; sequences stand for … in GC…GCGATTGACAGCGTAGAATGAAGG).
How it was run: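 Random background probes are the reference for binding z-scores. These scores derive from regression-normalized fluorescence on custom Agilent 4×180K protein-binding microarrays incubated 1 h with ligand-free nuclear receptor dimers. Binding was detected with antibodies against each partner (one per run).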

Going from ATCTCTAGGTAAGACTCAGTTCACTGAAGAACGC to TCATATAGATAATACAGGTGAAAGTCGGCATCTA, the PBM binding z-score falls from 0.577 to 0.481.

First: AATAAAGGGTCACTAGGCCAGAGTAGGTACGAAT
Second: TCGATTAGGTTACCAATGGGGCATTCAGCTTTCT
The PBM binding z-score of the first is higher: 5.16 for the first, 1.44 for the second.

First: ACTAGTTGGTCAGCTGACGTCACACACAATTCGG
Second: AATACAGGGTCATCGTAGTCCAGAGTACGCACAG
The PBM binding z-score of the first is lower: 0.952 for the first, 4.73 for the second.

Compared with CGAACGAGGGCATGAGATGATAGCAAATGCCGAT, ATACCAAGGAGATCGTGAGGTCGTTGATACTAAC is lower in PBM binding z-score: 1.79 for the first, 0.331 for the second.

Compared with GCTAGCAGGCCATTTCGGTCACTCAATGACGGGC, ACTATTAGGTGAGACGAGGGCAACCGATAGGTTG is higher in PBM binding z-score: 1.07 for the first, 1.64 for the second.

Going from TCCTATAGGTAAATGCTAGGTGAAAGTCCGATCT to ATCTCTAGATAAGACTCAGTTCAGTGAAGAACGC, the PBM binding z-score falls from 0.523 to -0.306.

Compared with TTAGCAAGGTGAGCTGAGGTCGTTGATCCAACTC, CGCCCAAGGTCATAGGAGGTCAGTGAAGACAGAT is higher in PBM binding z-score: 1.59 for the first, 5.45 for the second.

First: GCATATAGGTAGTACAAGGTGAAAGTCCGATTGT
Second: CAAACTAGGTCAAACGTCAAAGTCGAGCCAACCA
The PBM binding z-score of the first is lower: 0.368 for the first, 4.21 for the second.

Going from GCGACTGGGGCATCAGCAGGTTACCGTAACTTAA to GCTGCTAGGTCAGGTTGGTCAGCTTACGGGTACG, the PBM binding z-score rises from 0.841 to 3.31.

Compared with CGTCCAAGGTCAGAGAGGTCAGTGAATGCCGAGT, TAGCCTAGGTCAGGCGGGCCAGTATAGTGTCGGC is lower in PBM binding z-score: 5.21 for the first, 3.16 for the second.

Going from TCTAGTTGGTCACCGAGGTCACACACGACGGGTA to GCTGCTAGGTCAACTGTTGGTCAGCTAAAGCTCG, the PBM binding z-score rises from 3.92 to 4.42.

Going from ACAGACAGGTGATGAAGGCAACTCAGGCTATCAT to CGAACTAGGTCATCCTGGACAGTGAATACATTGA, the PBM binding z-score rises from 0.0179 to 3.58.

Compared with TTACCAAGGTGAAGGTTGTTGATCCCTCTGTAGA, GATACAGGGCCAAGGCCAGAGTACGCGTATTGAT is lower in PBM binding z-score: 1.58 for the first, 0.946 for the second.

Going from TTACCAAGGTGCAAGGTCGTTGATGCACGCCTTG to CCTAGTTGATCAAGGTCACACACGCTATAGGTAC, the PBM binding z-score rises from 1.22 to 3.95.

Going from CATACTGGGCCACGAAAGGTCATTGATTCAGTGA to CCTAGTGGGTCAAGGTCACACACGCTATAGGTAC, the PBM binding z-score rises from 4.16 to 4.87.

Compared with GGAACGAGGGCATTCGTGTTGATAGCATGGCGAT, TCTAGTTGGTCCCGGAGGTCACACACGACGGGTA is higher in PBM binding z-score: 1.62 for the first, 3.41 for the second.

Going from CCTAGCAGCCCAGGGTCACTCAAGCATTTCGCTT to CCTACTGGGTCAAGGTCATTGATCAGTCAAAGCA, the PBM binding z-score rises from 2.4 to 4.73.

Compared with CAAACTAGGTTACCGGAAGGTCAAAGTCCGCATG, TCATGTAGATCAGCAGGTTAAGAAAGCTGGCCAA is lower in PBM binding z-score: 3.9 for the first, 0.286 for the second.

Compared with AGAACGAGGGCAATGAGTTGATAGCGCGGGTGGC, CCTTATGGGTCACTGACAGGTTATAGCATTTGGA is higher in PBM binding z-score: 1.96 for the first, 3.8 for the second.

Compared with GCGACTGGGGCAAAGCAGGTCACCATAAGGTTGG, CGTCCAAGGTGAAAGGTCAGTGAAGAGATGACGG is higher in PBM binding z-score: 2.42 for the first, 4.62 for the second.
